Data on 40 compounds can be found in PubChem BioAssay (NCATS).

Records with an inconclusive call do not appear. A call without a number means that no potency is given here. A number with no mark means an inactive call. Activity calls are given as the source filed them. Calls follow the shape of the dose curve; as a rule, active = well fitted inhibition curve with a large enough effect; inconclusive = small, poorly fitted or top-dose-only effect; inactive = flat fitted curve, though single readings scatter.

This assay concerns the target Aldehyde dehydrogenase, mitochondrial (Homo sapiens) (UniProt P05091). The experiment in a line: qHTS for Inhibitors of the Aldehyde Dehydrogenase Family (ALDH2) Primary screen (AID 2061308). Also: nearly all actives have a fitted effect of over 55% in size. Particulars: ALDH2 enzyme inhibition qHTS, 1536-well; series mostly up to 56 µM. (In general: qHTS replaces the single test concentration by a dilution series.)
`COCCNc1nc(C)nc2c1nc(-c1ccccc1)n2CCN1CCCC1`: the Potency entry was “inactive”.

Take `CCOc1ccc(-c2csc(N3CCC(C(N)=O)CC3)n2)cc1`: the Potency result is “inactive”.

Turning to `O=C(O)c1c(-c2ccccc2)no[n+]1[O-]`, the Potency result was “inactive”.

In the case of `CC(C)(C)OC(=O)Cc1nnc(-c2nc3ccccc3[nH]2)o1`, the Potency entry was “inactive”.

Take `CC(C)c1ccc(=O)n(CC(=O)NCCc2ccccc2)n1`: the Potency entry is “inactive”.

With `N#Cc1cccc(S(=O)(=O)N2CCN(S(=O)(=O)c3ccc4c(c3)OCCO4)CC2)c1`, the Potency result is “inactive”.

As for `Cc1ccc(N[S+](=O)([O-])c2cc3c(cc2Cl)CCC(=O)N3)cc1Br`, the Potency result is “inactive”.

With `CC(Nc1ccc([S+](=O)([O-])Nc2nccs2)cc1)c1ccccc1` (stereo not given), the Potency result is “inactive”.

`Cc1ccc(S(=O)(=O)Nc2cc(F)c(F)cc2C(=O)Nc2nc(-c3ccccc3)cs2)cc1`: the Potency entry was “inactive”.

In the case of `CC1(C)CC[C@]23CO[C@@]4(CCC5[C@@]6(C)CC[C@H](O[C@@H]7OC[C@H](O[C@@H]8O[C@H](CO)[C@@H](O)[C@H](O)[C@H]8O)[C@H](O)[C@H]7O[C@@H]7O[C@H](CO)[C@@H](O[C@@H]8O[C@H](CO)[C@@H](O)[C@H](O)[C@H]8O)[C@H](O)[C@H]7O)[C@@](C)(CO)C6CC[C@@]5(C)[C@]4(C)C[C@H]2OC2OCC(O)C(O)C2O)C3C1` (stereo not given in full), the activity change, negative = inhibition is -1.32% [at 11.2 µM].

In the case of `Cc1nc(NCc2ccccc2)c2nc(-c3ccccc3)n(CC(C)(C)CN(C)C)c2n1`, the Potency result was “inactive”.

For the compound `COc1cc(C(=O)OC[C@@]2(O)CO[C@@H](O[C@H]3[C@H](Oc4ccc(O)cc4)O[C@H](CO)[C@@H](O)[C@@H]3O)[C@@H]2O)cc(OC)c1O`, the Potency entry is “inactive”.

As for `COc1c/c(=C2\C=c3ccccc3=N2)[nH]/c1=C\c1[nH]c(C)cc1C`, the Potency result is “inactive”.

Turning to `O=S(=O)(c1ccc(Br)cc1)N1CCN(S(=O)(=O)c2ccc3c(c2)OCCO3)CC1`, the Potency entry is “inactive”.

Consider `CC(C)(C)OC(=O)CC(=O)NNC(=O)c1cc2ccccc2[nH]1`, for which the Potency entry is “inactive”.

Consider `Cc1c(C(=O)NCC2CCCO2)[nH]c2c1C(=O)CCC2` (stereo not given), for which the Potency result was “inactive”.

Regarding `CC(=O)c1ccc(-c2csc(N3CCC(C(N)=O)CC3)n2)cc1`, the Potency entry was “inactive”.

For `Cc1cc2c(s1)c1cnn(Cc3ccccc3Br)c(=O)c1n2C`, the Potency result was “inactive”.

As to `COc1ccc(O[C@@H]2O[C@H](CO)[C@H](O)[C@H](O)[C@H]2O)cc1`, the Potency result is “inactive”.

Consider `CCN(CC)CCn1c(-c2ccccc2)nc2c(NCc3ccccc3)nc(C)nc21`, for which the Potency result is “inactive”.

For the compound `Cc1cc2c(s1)c1cnn(Cc3ccc(F)cc3F)c(=O)c1n2C`, the Potency result was “inactive”.

In the case of `Brc1ccc(-c2csc(N3CCCCC3)n2)cc1`, the Potency entry is “inactive”.

With `O=C(CSc1ncnc2sc3c(c12)CCCCC3)NCc1ccco1`, the Potency result is “inactive”.

In the case of `O=c1c2ccccc2nc2sc(Nc3ccc(Br)cc3)nn12`, the Potency result was “inactive”.

In the case of `Cc1ccc(NS(=O)(=O)c2ccc3c(c2)N(C)CCO3)cc1C`, the Potency result is “inactive”.

Turning to `COC(=O)c1ccc(NC(=O)c2nc3ccccc3n(C)c2=O)cc1`, the Potency entry is “inactive”.

For `O=C1CCCC2=C1C(c1[nH]ncc1Cl)NC(=NCc1ccncc1)N2` (stereo not given), the Potency result was “inactive”.

As for `Cc1ccc(-c2ccc(=O)n(CC(=O)N(C)C(C)c3cccs3)n2)cc1` (stereo not given), the Potency result was “inactive”.

As for `COc1cccc(NC(=S)N2CCN(c3ccc4ccccc4n3)CC2)n1`, the Potency result is “inactive”.

On to `CCOc1ccc(NC(=O)c2ccc(-c3nc4ccccc4[nH]3)cc2)cc1Cl`, for which the Potency entry is “inactive”.

For `O=C1CCC2=C1C1(CCCC1)N=C(Nc1nc3ccccc3o1)N2`, the Potency result was “inactive”.

As for `OCC#CCSc1nnc(-c2cccc3ccccc23)o1`, the Potency result was “inactive”.

On to `COc1cccc(C2=Nn3c(nnc3-c3cccc(OC)c3)SC2)c1`, for which the Potency entry is “inactive”.

Take `COc1cc(NC(=O)C(OC(=O)CNC(=O)c2ccccc2)c2ccccc2)c(OC)cc1Cl` (stereo not given): the Potency entry was “inactive”.

`Oc1cc(Nc2ccncc2)cc2cccnc12`: the Potency result is “inactive”.

Consider `Cc1cc2c(s1)c1cnn(Cc3c(F)ccc(F)c3Cl)c(=O)c1n2C`, for which the Potency entry was “inactive”.

On to `CC1CC1C(=O)Nc1ccc([S+](=O)([O-])Nc2nccs2)cc1` (stereo not given), for which the Potency result was “inactive”.

With `Cc1cc(C)nc(NC(=S)N2CCN(c3ccc(F)cc3F)CC2)c1`, the Potency result was “inactive”.

Regarding `O=C(OCC#CCSc1nnc(-c2ccc3ccccc3c2)o1)c1cccc(F)c1`, the Potency entry is “inactive”.

On to `COc1cccc(CNc2ccc(S(=O)(=O)Nc3nc4ccccc4o3)cc2)c1O`, for which the Potency entry is “inactive”.
